Laboratory results published in PubChem BioAssay AID1159580 (chemical genetic matrix, 2015).
About 2,000 (36%) of roughly 5,500 compounds were called active. About 18% were inconclusive and are not listed. No stated cut-off is given here; in the data, active means normalized growth mostly below about 0.91 (no sharp cut-off); inconclusive means no clear call, values can overlap the other calls; inactive means mostly above about 0.92. The list shows a part of the results.

Test: chemical genetic growth profiling, strain panel (AID 1159580);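 further: tested at 20 µM; growth read once vehicle control cultures reached saturation at 30 °C; 1 = growth at the plate median or of vehicle wells; lower values mean less growth of the strain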
Conditions: growth OD

Measured: normalized growth

O=C1C=C(O)c2ccccc2C1=O
inactive: S. cerevisiae deletion strains, locus YJR043C, strain POL32, active compounds read low 1.01 | S. cerevisiae deletion strains, locus YKL009W, strain mrt4, active compounds read low 1.04 | S. cerevisiae deletion strains, locus YKL068W, active compounds read low 0.942 | S. cerevisiae deletion strains, locus YKL085W, strain MDH1 (second series), active compounds read low 0.947 | S. cerevisiae deletion strains, locus YKL085W, strain MDH1, active compounds read low 0.947 | S. cerevisiae deletion strains, locus YKL160W, strain elf1, active compounds read low 0.912 | S. cerevisiae deletion strains, locus YKR001C, strain vps1, active compounds read low 0.9 | S. cerevisiae deletion strains, locus YKR091W, strain srl3, active compounds read low 0.961 | S. cerevisiae deletion strains, locus YLL001W, strain dnm1, active compounds read low 0.937 | S. cerevisiae deletion strains, locus YLL026W, active compounds read low 0.952 | S. cerevisiae deletion strains, locus YLL041C, strain sdh2, active compounds read low 0.939 | S. cerevisiae deletion strains, locus YLR027C, strain aat2, active compounds read low 0.935 | S. cerevisiae deletion strains, locus YLR039C, strain RIC1, active compounds read low 0.71 | S. cerevisiae deletion strains, locus YLR058C, strain SHM2, active compounds read low 0.949 | S. cerevisiae deletion strains, locus YLR102C, strain apc9, active compounds read low 0.982 | S. cerevisiae deletion strains, locus YLR113W, strain HOG1, active compounds read low 0.867 | S. cerevisiae deletion strains, locus YLR221C, strain rsa3, active compounds read low 0.925 | S. cerevisiae deletion strains, locus YLR258W, strain gsy2, active compounds read low 0.944 | S. cerevisiae deletion strains, locus YLR262C, strain YPT6, active compounds read low 0.82 | S. cerevisiae deletion strains, locus YLR268W, strain sec22, active compounds read low 0.923 | S. cerevisiae deletion strains, locus YLR320W, strain mms22, active compounds read low 0.949 | S. cerevisiae deletion strains, locus YLR330W, strain CHS5, active compounds read low 0.959 | S. cerevisiae deletion strains, locus YLR342W, strain FKS1 (second series), active compounds read low 1.04 | S. cerevisiae deletion strains, locus YLR342W, strain FKS1, active compounds read low 0.948 | S. cerevisiae deletion strains, locus YLR357W, strain rsc2, active compounds read low 0.932 | S. cerevisiae deletion strains, locus YLR370C, strain arc18, active compounds read low 0.941 | S. cerevisiae deletion strains, locus YLR371W, strain rom2, active compounds read low 0.966 | S. cerevisiae deletion strains, locus YLR384C, strain iki3, active compounds read low 0.971 | S. cerevisiae deletion strains, locus YLR418C, strain cdc73, active compounds read low 0.894 | S. cerevisiae deletion strains, locus YML016C, strain PPZ1, active compounds read low 0.956 | S. cerevisiae deletion strains, locus YML032C, strain rad52, active compounds read low 0.907 | S. cerevisiae deletion strains, locus YML120C, strain ndi1, active compounds read low 0.93 | S. cerevisiae deletion strains, locus YML124C, strain tub3, active compounds read low 0.964 | S. cerevisiae deletion strains, locus YMR078C, strain ctf18, active compounds read low 0.989 | S. cerevisiae deletion strains, locus YMR125W, strain sto1, active compounds read low 0.954 | S. cerevisiae deletion strains, locus YMR129W, active compounds read low 0.937 | S. cerevisiae deletion strains, locus YMR205C, strain PFK2, active compounds read low 0.994 | S. cerevisiae deletion strains, locus YMR223W, strain ubp8, active compounds read low 0.944 | S. cerevisiae deletion strains, locus YMR307W, strain GAS1, active compounds read low 0.863 | S. cerevisiae deletion strains, locus YNL067W, strain RPL9B, active compounds read low 0.966 | S. cerevisiae deletion strains, locus YNL071W, strain lat1, active compounds read low 0.945 | S. cerevisiae deletion strains, locus YNL128W, strain TEP1, active compounds read low 0.974 | S. cerevisiae deletion strains, locus YNL183C, strain NPR1, active compounds read low 0.884 | S. cerevisiae deletion strains, locus YNL209W, strain ssb2, active compounds read low 0.941 | S. cerevisiae deletion strains, locus YNL233W, strain BNI4, active compounds read low 0.978 | S. cerevisiae deletion strains, locus YNL248C, strain rpa49, active compounds read low 0.951 | S. cerevisiae deletion strains, locus YNL250W, strain rad50, active compounds read low 0.953 | S. cerevisiae deletion strains, locus YNL271C, strain bni1, active compounds read low 0.941 | S. cerevisiae deletion strains, locus YNL298W, strain CLA4, active compounds read low 0.968 | S. cerevisiae deletion strains, locus YNL307C, strain MCK1, active compounds read low 0.968 | S. cerevisiae deletion strains, locus YNL322C, strain KRE1 (second series), active compounds read low 0.944 | S. cerevisiae deletion strains, locus YNL322C, strain KRE1, active compounds read low 0.971 | S. cerevisiae deletion strains, locus YNR049C, strain mso1, active compounds read low 0.958 | S. cerevisiae deletion strains, locus YNR052C, strain pop2, active compounds read low 0.941 | S. cerevisiae deletion strains, locus YOL006C, strain TOP1, active compounds read low 0.865 | S. cerevisiae deletion strains, locus YOL012C, strain htz1 0.668 | S. cerevisiae deletion strains, locus YOL147C, strain pex11, active compounds read low 0.955 | S. cerevisiae deletion strains, locus YOR001W, strain rrp6, active compounds read low 0.931 | S. cerevisiae deletion strains, locus YOR061W, strain CKA2, active compounds read low 0.979 | S. cerevisiae deletion strains, locus YOR069W, strain VPS5, active compounds read low 0.971 | S. cerevisiae deletion strains, locus YOR070C, strain gyp1, active compounds read low 0.956 | S. cerevisiae deletion strains, locus YOR080W, strain dia2, active compounds read low 0.951 | S. cerevisiae deletion strains, locus YOR083W, strain WHI5, active compounds read low 0.904 | S. cerevisiae deletion strains, locus YOR136W, strain idh2, active compounds read low 0.952 | S. cerevisiae deletion strains, locus YOR144C, strain elg1, active compounds read low 0.966 | S. cerevisiae deletion strains, locus YOR184W, strain ser1, active compounds read low 0.918 | S. cerevisiae deletion strains, locus YOR265W, strain rbl2, active compounds read low 0.944 | S. cerevisiae deletion strains, locus YOR270C, strain vph1, active compounds read low 0.846 | S. cerevisiae deletion strains, locus YOR290C, strain snf2, active compounds read low 0.902 | S. cerevisiae deletion strains, locus YOR316C, strain cot1, active compounds read low 0.98 | S. cerevisiae deletion strains, locus YPL078C, strain atp4, active compounds read low 0.897 | S. cerevisiae deletion strains, locus YPL106C, strain sse1, active compounds read low 0.866 | S. cerevisiae deletion strains, locus YPL241C, strain CIN2, active compounds read low 0.967 | S. cerevisiae deletion strains, locus YPR119W, strain clb2, active compounds read low 0.966 | S. cerevisiae deletion strains, locus YPR141C, strain kar3, active compounds read low 0.948 | S. cerevisiae deletion strains, locus YPR163C, strain tif3, active compounds read low 0.995 | S. cerevisiae deletion strains, locus YPR167C, strain met16, active compounds read low 0.956 | S. cerevisiae deletion strains, strain wtn01, active compounds read low 0.967 | S. cerevisiae strains, strain wild type, active compounds read low 0.978
active: S. cerevisiae deletion strains, locus YJR066W, strain TOR1, active compounds read low 0.825 | S. cerevisiae deletion strains, locus YKR026C, strain gcn3, active compounds read low 0.919 | S. cerevisiae deletion strains, locus YLR262C, strain YPT6 (second series), active compounds read low 0.738 | S. cerevisiae deletion strains, locus YMR058W, strain fet3, active compounds read low 0.872 | S. cerevisiae deletion strains, locus YMR231W, strain pep5, active compounds read low 0.919 | S. cerevisiae deletion strains, locus YOR106W, strain vam3, active compounds read low 0.863 | S. cerevisiae deletion strains, locus YOR231W, strain MKK1, active compounds read low 0.797 | S. cerevisiae deletion strains, locus YPL051W, strain arl3, active compounds read low 0.873 | S. cerevisiae deletion strains, locus YPL240C, strain hsp82, active compounds read low 0.918 | S. cerevisiae deletion strains, locus YPL256C, strain CLN2, active compounds read low 0.818
